# Measured values published in ChEMBL document CHEMBL3988442, “University of Dundee, Small-Polar-MMV Screening Library” (2021).
# For some assays here: Entries with a potency or affinity are not part of this list.
# What was measured:
# Set-up in all cases: scale not given: direction of the effect not stated beside the values
# [1] = molecular target: Protein translocase subunit SecA (Escherichia coli (strain K12)) (UniProt P10408); assay: Assay to Identify E. coli SecA ATPase Inhibitors; format: functional; conditions: 30 µM
# [2] = molecular target: T1, Ubiquitin-activating enzyme e1, putative (Leishmania donovani (strain BPK282A1)) (UniProt E9BSI1); assay: Leishmania donovani Ubiquitin Activating Enzyme (LdE1); format: functional; conditions: 30 µM
# T1 sequence (whole entry): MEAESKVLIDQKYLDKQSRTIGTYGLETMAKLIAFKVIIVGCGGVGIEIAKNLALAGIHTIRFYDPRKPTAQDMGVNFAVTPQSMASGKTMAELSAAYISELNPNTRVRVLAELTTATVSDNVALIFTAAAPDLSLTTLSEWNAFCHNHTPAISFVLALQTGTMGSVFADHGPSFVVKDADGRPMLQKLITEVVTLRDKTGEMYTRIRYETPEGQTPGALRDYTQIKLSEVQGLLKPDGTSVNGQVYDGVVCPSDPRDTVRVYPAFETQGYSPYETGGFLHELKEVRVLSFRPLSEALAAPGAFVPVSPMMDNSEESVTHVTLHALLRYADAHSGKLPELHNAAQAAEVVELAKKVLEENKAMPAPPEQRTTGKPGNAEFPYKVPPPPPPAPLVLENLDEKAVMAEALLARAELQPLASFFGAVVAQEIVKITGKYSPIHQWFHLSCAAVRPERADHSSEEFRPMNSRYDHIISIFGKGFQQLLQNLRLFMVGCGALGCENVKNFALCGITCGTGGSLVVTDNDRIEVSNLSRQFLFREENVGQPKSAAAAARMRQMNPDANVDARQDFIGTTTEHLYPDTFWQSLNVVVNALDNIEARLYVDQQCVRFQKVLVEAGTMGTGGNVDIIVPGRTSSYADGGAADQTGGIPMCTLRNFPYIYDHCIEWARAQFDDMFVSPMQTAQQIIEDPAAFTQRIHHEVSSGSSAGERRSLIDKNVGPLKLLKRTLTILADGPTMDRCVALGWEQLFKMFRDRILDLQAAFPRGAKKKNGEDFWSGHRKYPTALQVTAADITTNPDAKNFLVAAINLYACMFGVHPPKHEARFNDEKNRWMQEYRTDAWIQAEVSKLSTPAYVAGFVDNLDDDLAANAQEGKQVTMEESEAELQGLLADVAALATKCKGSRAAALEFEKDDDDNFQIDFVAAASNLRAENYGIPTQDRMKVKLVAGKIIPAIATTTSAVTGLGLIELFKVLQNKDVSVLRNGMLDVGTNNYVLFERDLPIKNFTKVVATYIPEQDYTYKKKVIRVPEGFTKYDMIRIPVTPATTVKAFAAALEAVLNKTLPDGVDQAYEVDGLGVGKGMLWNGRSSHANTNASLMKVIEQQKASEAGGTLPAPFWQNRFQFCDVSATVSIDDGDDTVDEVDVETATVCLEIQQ
# [3] = molecular target: Sialic acid-binding Ig-like lectin 9 (Homo sapiens) (UniProt Q9Y336); assay: Hs-Siglec9 ALPHAscreen SOP 20170721; conditions: 10 µM
# [4] = system: Trypanosoma cruzi; assay: Trypanosoma cruzi phosphomannomutase and mannose-1-phosphate guanylyltransferase assay; format: functional; conditions: 10 µM
# [5] = molecular target: T2, Arginase-2, mitochondrial (Homo sapiens) (UniProt P78540); assay: in vitro enzyme assay to detect the production of urea directly proportional to the activity of Arginase II; format: functional; conditions: 33.3 µM; further: in the data most compounds retested in dose-response had high values
# T2 sequence (whole entry): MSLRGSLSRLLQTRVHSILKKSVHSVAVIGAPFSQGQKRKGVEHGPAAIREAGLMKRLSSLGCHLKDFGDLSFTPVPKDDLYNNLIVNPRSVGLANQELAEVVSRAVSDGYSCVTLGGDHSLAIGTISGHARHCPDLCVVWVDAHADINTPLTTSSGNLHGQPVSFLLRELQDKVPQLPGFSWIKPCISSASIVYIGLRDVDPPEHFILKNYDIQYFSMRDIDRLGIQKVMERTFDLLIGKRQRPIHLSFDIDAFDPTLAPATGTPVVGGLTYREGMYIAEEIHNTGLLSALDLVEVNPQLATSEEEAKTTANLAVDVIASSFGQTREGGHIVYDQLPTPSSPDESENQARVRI
# [6] = molecular target: T3, Proteasome subunit beta (Trypanosoma cruzi) (UniProt O96673); assay: Trypanosoma cruzi proteasome chymotrypsin-like activity (TcProtChymo) assay.; further: in the data most compounds retested in dose-response had high values; format: functional; conditions: 9.37 µM
# T3 sequence (whole entry): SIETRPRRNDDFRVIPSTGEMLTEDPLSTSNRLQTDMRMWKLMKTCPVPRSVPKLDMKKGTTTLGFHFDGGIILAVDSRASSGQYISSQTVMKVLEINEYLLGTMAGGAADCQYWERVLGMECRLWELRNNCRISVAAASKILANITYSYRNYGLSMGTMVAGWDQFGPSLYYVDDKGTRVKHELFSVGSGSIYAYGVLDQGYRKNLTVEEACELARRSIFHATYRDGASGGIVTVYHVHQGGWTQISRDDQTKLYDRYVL
# [7] = species: Homo sapiens; assay: To identify inhibition of the IFN signalling (Jak-Stat) pathway via expression of an eGFP reporter gene under the control of an IFN-stimulated response element (ISRE) containing MxA promoter.; format: functional; conditions: 30 µM
# [8] = molecular target: T4, Tyrosyl-tRNA synthetase, putative (Trypanosoma cruzi (strain CL Brener)) (UniProt Q4DSP6); assay: Trypanosoma cruzi tyrosyl tRNA synthetase (TcYRS) _High Tyrosine SOP; format: functional; conditions: 30 µM; further: in the data most compounds retested in dose-response had high values
# T4 sequence (whole entry): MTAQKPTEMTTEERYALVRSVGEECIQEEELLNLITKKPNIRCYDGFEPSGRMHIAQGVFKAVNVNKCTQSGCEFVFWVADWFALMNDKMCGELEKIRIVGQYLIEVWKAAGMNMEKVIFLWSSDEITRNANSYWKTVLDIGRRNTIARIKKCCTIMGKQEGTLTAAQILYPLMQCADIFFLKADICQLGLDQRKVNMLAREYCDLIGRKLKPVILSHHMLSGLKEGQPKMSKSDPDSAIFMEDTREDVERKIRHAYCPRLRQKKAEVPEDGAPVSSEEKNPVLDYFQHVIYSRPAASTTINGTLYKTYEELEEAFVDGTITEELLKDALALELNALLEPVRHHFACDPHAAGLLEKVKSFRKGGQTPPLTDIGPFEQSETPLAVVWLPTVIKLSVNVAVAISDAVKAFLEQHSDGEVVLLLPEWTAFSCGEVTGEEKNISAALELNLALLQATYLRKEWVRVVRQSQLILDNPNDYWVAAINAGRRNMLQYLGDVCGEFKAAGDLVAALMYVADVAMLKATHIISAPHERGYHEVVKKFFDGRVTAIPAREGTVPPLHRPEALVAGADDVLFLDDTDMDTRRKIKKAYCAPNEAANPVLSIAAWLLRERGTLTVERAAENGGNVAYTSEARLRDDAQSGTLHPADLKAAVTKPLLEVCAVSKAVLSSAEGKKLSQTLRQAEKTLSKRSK
# [9] = molecular target: T4, Tyrosyl-tRNA synthetase, putative (Trypanosoma cruzi (strain CL Brener)); assay: Trypanosoma cruzi tyrosyl tRNA synthetase (TcYRS) SOP; format: functional; conditions: 30 µM
# [10] = molecular target: Chromo domain-containing protein 1 (Saccharomyces cerevisiae (strain ATCC 204508 / S288c) (Baker's yeast)) (UniProt P32657); assay: ScCHD-1 Enzyme Inhibition Assay; format: functional; conditions: 30 µM; further: in the data most compounds retested in dose-response had high values
# Chain of Chromo domain-containing protein 1 (Saccharomyces cerevisiae (strain ATCC 204508 / S288c) (Baker's yeast)) (P32657 whole entry, the tested form may be a part): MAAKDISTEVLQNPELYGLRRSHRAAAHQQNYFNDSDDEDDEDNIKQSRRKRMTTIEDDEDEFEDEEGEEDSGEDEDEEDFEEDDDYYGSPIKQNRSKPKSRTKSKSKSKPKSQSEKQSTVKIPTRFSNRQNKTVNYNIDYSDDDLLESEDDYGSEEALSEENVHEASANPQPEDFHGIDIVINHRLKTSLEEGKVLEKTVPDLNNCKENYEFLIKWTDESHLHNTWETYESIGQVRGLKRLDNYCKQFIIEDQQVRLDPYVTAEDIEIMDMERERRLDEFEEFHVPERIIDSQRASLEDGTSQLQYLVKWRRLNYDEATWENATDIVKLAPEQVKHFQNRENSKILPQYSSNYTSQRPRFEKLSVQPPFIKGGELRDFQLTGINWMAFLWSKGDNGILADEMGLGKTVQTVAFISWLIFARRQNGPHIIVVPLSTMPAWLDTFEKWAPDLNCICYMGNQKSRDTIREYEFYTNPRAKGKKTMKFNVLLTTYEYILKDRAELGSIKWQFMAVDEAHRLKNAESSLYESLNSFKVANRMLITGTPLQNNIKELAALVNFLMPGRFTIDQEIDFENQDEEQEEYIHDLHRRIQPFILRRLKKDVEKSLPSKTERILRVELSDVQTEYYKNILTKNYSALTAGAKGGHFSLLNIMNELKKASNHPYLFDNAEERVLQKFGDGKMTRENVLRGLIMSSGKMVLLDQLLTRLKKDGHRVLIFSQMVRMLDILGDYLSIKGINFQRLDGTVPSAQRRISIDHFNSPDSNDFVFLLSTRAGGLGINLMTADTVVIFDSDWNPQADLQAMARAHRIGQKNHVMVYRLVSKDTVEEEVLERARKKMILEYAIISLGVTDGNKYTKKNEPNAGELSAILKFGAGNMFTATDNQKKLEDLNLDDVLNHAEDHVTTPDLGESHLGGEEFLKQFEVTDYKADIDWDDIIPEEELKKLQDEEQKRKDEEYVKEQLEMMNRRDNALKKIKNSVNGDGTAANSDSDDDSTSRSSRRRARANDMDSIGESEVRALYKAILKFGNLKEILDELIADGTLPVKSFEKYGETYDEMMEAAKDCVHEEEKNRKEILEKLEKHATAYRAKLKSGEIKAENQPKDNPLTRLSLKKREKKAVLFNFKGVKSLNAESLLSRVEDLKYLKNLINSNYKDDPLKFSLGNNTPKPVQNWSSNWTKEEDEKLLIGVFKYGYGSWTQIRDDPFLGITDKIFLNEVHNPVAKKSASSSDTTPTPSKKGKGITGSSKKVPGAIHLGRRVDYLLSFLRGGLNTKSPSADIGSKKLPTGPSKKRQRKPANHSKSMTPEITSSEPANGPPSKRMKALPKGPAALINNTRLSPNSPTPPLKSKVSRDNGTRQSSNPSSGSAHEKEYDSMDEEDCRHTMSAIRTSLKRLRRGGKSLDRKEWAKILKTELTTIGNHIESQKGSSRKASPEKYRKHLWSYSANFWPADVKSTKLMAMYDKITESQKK
# Chain of Sialic acid-binding Ig-like lectin 9 (Homo sapiens) (Q9Y336 whole entry): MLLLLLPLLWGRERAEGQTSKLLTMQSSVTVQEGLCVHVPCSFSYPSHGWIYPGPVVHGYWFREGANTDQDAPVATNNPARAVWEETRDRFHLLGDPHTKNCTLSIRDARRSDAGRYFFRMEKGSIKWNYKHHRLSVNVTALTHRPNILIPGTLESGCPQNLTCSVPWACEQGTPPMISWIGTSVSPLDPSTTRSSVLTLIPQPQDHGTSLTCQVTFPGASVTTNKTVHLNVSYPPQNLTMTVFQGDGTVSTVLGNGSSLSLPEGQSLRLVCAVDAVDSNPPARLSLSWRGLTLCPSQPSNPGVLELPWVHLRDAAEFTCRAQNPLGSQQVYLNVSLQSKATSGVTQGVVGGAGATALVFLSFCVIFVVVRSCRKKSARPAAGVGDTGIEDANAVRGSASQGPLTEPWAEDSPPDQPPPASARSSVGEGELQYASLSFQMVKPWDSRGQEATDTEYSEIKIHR
# Chain of Protein translocase subunit SecA (Escherichia coli (strain K12)) (P10408 whole entry): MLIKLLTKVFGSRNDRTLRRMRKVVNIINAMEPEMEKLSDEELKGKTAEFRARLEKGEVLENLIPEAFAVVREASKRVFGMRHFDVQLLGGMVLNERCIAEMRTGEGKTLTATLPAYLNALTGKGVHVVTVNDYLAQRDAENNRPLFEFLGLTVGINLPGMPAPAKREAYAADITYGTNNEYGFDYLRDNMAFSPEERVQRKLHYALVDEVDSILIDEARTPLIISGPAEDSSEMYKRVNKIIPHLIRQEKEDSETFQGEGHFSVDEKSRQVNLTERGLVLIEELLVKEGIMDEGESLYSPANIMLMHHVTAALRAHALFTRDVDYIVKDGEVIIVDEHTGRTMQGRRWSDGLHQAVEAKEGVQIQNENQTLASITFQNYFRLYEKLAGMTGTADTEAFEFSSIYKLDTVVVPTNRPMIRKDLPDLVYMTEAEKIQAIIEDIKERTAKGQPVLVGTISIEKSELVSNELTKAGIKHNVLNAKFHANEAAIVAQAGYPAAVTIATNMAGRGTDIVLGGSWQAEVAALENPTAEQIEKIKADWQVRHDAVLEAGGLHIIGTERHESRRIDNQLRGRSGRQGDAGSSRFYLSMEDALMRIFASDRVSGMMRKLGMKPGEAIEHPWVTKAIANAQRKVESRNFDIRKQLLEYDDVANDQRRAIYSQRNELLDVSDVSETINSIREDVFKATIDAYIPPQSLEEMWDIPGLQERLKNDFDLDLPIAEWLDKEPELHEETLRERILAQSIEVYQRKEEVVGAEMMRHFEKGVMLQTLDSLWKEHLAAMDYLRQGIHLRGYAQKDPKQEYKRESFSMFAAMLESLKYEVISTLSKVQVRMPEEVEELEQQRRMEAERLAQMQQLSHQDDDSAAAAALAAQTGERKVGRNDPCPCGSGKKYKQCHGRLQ
SMILES,Percent Effect [1] [%],Percent Effect [2] [%],Percent Effect [3] [%],Percent Effect [4] [%],Percent Effect [5] [%],Percent Effect [6] [%],Percent Effect [7] [%],Percent Effect [8] [%],Percent Effect [9] [%],Percent Effect [10] [%]
CN1CCN(c2ncnc3c2c(C(=O)NC2CC2)c2ccccn23)CC1,-0.824,-6.49,1.78,-5.16,3.24,-2.56,0.0174,-1.58,0,-13.6
Cc1ncc2c(n1)CCN(Cc1nc3ccccc3o1)C2,-4.63,16,-1.93,0.201,-6.21,16,-5.07,7.89,25.6,-11
CC(C)CN1CCN(C)C2(CCN(Cc3ccsc3)CC2)C1=O,-3.52,6.49,-3,0.188,1.83,-2.49,-6.74,7.73,10,1.23
CCN(Cc1cccc2c1OCO2)C(=O)NC1CC1,-0.28,13,9.18,1.68,-7.17,1.75,3.66,3.92,28.2,-7.71
c1cnn(CC2CCCN2Cc2nc(-c3ccoc3)no2)c1 (stereo not given),-4.7,5.33,2.88,3.41,-4.88,10.3,-9.56,4.74,7.69,-12.5
CC(C(=O)Nc1ncccn1)N1CCCN(c2nccs2)CC1 (stereo not given),-0.557,15.4,-8.35,-7.04,2.05,14.8,22.9,4.31,1.21,-2.28
CCN1C(=O)CCCC12CCCN(C(=O)c1cnccn1)C2 (stereo not given),-2.55,3.9,1.16,-0.75,-2.28,2.49,14.1,2.9,7.5,-6.78
CCn1nc2c(cc1=O)CN(Cc1nc(CCOC)no1)CC2,-2.71,5.13,-1.28,4.6,9.43,0.427,4.98,0.478,8.43,-3.33
Cc1cnn(C2CCCN(C(=O)Cc3ccc(-n4cccn4)cc3)C2)c1 (stereo not given),-6.71,-2.67,3.46,3.81,2.66,1.27,6.09,-1.58,5.13,-7.75
Cc1noc(C)c1C(=O)N1C[C@H]2CCC[C@@]2(COc2ccccn2)C1,-6.59,11.7,1.71,8.28,-7.29,12.3,-28.1,3.68,12.8,-2.44
CCn1ccnc1CN1CCC(N(C)Cc2ncc(C)o2)C1 (stereo not given),-0.494,13.3,-7.04,-3.21,3.1,12.5,14.6,10,17.9,-11.2
COc1cccc(OC)c1CN1CCC2(CC(Nc3ccncn3)C2)C1 (stereo not given),-0.631,1.33,2.05,-4.93,1.77,3.61,11.6,5.29,5,-14
Cc1cnn(C(C)C2CC2)c1NC(=O)c1ccncc1 (stereo not given),-9.84,-5.41,-2.58,-1.26,1.75,5.82,-1.9,-1.6,0,-0.204
CCn1ncnc1C1CC(=O)NCc2nc3ccccn3c21 (stereo not given),-7.68,10.8,16.9,6.11,10.8,4.62,14.8,5.85,9.76,84
CS(=O)(=O)NCC1CCCN(C(=O)c2ccc(Cl)o2)C1 (stereo not given),1.32,7.79,-4.36,-0.746,7.58,14.6,-11.3,4.9,18.8,-10
CCc1nc(CN2CCCN(C(=O)COCC3CC3)CC2)cs1,-1.44,12.8,-6.97,-0.282,0.82,9.64,6.06,11,22.9,-6.08
CSc1ccccc1C(C(=O)O)N1CCN(Cc2ccccn2)CC1 (stereo not given),-6,13.5,6.14,9.21,60.5,10.8,14.2,6.92,19.5,0.128
Cc1cnn(CC2CCCN2CC(=O)Nc2cc(C)nn2C)c1 (stereo not given),-2.33,5.2,5.19,2.8,1.02,-5.44,0.341,4.9,16.5,-7.89
COCCN1CCCC1c1nccnc1Nc1nc(C)cs1 (stereo not given),-2.72,12,5.33,-2.56,3.98,7.55,21.3,9.52,15,-24.9
CC(=O)N1CCCN(CC(C)(O)c2cccc(C(F)(F)F)c2)CC1 (stereo not given),-3.98,10.4,8.53,2.42,-7.99,3.51,-6.46,6.86,16.5,-9.58
NC(=O)c1cc(C2CCCN(CCOCC(F)(F)F)C2)n[nH]1 (stereo not given),-3.84,2.56,-22.8,9.3,-5.33,8.45,-4.53,2.39,10.8,26.2
CCC1=N[C@@]2(CC[C@@H]3CN(C(=O)NCc4ccccc4)C[C@@H]32)C(=O)N1,-4.85,3.9,-3.04,1.66,-4.86,4.33,-16.6,5.79,5.13,-0.556
Cc1cccc(CN2C[C@@H]3COC[C@]3(CNC(=O)c3ccsc3)C2)n1,-7.55,9.09,-4.17,1.27,-3.64,22.3,-5.86,7.89,12.8,108
